Inhibition data for one compound are collected here from ChEMBL document CHEMBL1961873, “Compounds: GSK PKIS; Assays: Nanosyn kinase panel” (2012).

The target in experiment [1] is Sphingosine kinase 1 (Homo sapiens) (UniProt Q9NYA1). The note with it: at 1 µM.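 Further: mean SPHK1 inhibition value reported from the GSK PKIS kinase panel screen.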
The target in experiment [2] is T1, Sphingosine kinase 2 (Homo sapiens) (UniProt Q9NRA0).
T1 sequence (whole entry): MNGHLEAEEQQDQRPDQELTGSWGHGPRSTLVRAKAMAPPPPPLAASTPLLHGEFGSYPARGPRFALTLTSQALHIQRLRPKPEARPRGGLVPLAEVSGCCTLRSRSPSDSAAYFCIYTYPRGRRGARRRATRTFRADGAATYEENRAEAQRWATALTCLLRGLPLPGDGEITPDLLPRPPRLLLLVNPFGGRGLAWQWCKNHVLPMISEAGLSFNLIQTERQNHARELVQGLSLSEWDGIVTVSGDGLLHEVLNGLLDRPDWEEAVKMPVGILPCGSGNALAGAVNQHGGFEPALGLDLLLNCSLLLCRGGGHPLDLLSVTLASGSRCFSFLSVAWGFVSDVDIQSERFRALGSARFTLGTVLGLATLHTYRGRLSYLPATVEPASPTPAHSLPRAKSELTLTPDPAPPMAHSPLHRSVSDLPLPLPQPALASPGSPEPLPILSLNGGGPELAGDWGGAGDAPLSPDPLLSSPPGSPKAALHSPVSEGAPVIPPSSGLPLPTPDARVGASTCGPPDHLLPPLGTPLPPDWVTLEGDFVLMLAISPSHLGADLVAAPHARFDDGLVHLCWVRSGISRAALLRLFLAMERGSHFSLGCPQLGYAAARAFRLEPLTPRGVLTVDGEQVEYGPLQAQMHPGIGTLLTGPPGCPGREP
To be noted: at 0.1 µM.

Experiment [3] has as its target T1, Sphingosine kinase 2 (Homo sapiens). To be noted: at 1 µM.
The target in experiment [4] is Casein kinase II subunit alpha (Homo sapiens) (UniProt P68400). The note with it: at 0.1 µM.
The target is the same in experiment [5]. To be noted: at 1 µM.
Experiment [6] addresses T2, Inhibitor of nuclear factor kappa-B kinase subunit alpha (Homo sapiens) (UniProt O15111).
T2 sequence (whole entry): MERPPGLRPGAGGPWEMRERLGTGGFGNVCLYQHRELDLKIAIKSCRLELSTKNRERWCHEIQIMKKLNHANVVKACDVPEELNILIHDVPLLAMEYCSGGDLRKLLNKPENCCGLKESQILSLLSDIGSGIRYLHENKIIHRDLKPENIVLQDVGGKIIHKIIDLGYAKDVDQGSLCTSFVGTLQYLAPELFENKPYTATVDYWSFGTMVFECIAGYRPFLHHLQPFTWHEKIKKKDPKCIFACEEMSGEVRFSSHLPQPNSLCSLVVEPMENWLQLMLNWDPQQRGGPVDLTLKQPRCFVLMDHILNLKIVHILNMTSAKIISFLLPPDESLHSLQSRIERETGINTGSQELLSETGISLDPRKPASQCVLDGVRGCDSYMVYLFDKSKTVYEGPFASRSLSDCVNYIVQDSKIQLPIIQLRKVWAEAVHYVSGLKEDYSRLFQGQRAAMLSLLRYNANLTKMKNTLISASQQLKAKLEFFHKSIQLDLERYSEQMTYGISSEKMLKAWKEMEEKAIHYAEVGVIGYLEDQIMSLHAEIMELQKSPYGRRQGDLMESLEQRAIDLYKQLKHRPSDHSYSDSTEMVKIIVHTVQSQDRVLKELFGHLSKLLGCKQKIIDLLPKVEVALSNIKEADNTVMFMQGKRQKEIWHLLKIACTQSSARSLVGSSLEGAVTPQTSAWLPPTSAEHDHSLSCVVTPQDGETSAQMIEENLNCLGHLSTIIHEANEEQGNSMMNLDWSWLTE
The note with it: at 0.1 µM.

The target in experiment [7] is T2, Inhibitor of nuclear factor kappa-B kinase subunit alpha (Homo sapiens). To be noted: at 1 µM.
The target of experiment [8] is T3, Inhibitor of nuclear factor kappa-B kinase subunit beta (Homo sapiens) (UniProt O14920).
T3 sequence (whole entry): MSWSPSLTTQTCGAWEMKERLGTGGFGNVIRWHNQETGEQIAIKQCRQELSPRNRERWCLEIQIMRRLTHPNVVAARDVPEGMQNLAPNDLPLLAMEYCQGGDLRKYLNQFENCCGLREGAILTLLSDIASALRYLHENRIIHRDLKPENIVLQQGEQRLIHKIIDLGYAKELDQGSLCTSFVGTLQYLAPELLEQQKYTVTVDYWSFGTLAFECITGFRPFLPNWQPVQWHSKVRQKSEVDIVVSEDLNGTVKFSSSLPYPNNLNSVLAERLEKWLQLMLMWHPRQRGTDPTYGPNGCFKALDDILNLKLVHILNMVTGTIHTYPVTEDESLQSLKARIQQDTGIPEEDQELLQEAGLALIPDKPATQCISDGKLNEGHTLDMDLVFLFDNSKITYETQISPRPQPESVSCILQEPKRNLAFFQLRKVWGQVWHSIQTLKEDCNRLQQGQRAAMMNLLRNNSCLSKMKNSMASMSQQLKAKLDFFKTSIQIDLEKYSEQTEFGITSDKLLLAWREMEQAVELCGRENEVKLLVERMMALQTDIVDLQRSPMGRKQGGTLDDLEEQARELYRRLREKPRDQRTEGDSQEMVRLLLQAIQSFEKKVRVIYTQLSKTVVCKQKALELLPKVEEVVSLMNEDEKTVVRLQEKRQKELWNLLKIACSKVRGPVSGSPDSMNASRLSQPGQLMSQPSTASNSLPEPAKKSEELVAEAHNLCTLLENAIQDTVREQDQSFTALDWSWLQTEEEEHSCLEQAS
To be noted: at 0.1 µM.

In experiment [9] the target is T3, Inhibitor of nuclear factor kappa-B kinase subunit beta (Homo sapiens). The note with it: at 1 µM.
The target of experiment [10] is T4, Inhibitor of nuclear factor kappa-B kinase subunit epsilon (Homo sapiens) (UniProt Q14164).
T4 sequence (whole entry): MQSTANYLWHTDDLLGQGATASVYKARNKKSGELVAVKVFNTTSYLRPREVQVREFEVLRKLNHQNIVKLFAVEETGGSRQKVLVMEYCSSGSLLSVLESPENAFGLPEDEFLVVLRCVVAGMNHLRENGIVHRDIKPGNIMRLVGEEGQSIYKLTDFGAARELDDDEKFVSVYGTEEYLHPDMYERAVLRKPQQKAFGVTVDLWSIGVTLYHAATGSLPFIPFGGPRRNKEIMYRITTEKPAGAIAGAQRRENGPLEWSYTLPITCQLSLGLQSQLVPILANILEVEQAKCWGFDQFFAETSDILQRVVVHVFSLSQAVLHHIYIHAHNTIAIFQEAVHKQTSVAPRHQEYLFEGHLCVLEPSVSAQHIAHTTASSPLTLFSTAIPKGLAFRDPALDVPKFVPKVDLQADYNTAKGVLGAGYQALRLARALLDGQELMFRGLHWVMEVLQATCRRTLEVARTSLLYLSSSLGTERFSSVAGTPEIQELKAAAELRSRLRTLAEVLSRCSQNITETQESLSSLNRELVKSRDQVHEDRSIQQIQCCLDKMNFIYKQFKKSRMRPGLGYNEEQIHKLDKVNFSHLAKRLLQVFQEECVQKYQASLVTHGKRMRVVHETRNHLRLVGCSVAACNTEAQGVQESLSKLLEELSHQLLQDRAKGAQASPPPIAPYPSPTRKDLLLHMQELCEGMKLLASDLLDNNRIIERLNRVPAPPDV
To be noted: at 0.1 µM.

Experiment [11] has as its target T4, Inhibitor of nuclear factor kappa-B kinase subunit epsilon (Homo sapiens). To be noted: at 1 µM.
For experiment [12], the target named is T5, Serine/threonine-protein kinase Nek1 (Homo sapiens) (UniProt Q96PY6).
T5 sequence (whole entry): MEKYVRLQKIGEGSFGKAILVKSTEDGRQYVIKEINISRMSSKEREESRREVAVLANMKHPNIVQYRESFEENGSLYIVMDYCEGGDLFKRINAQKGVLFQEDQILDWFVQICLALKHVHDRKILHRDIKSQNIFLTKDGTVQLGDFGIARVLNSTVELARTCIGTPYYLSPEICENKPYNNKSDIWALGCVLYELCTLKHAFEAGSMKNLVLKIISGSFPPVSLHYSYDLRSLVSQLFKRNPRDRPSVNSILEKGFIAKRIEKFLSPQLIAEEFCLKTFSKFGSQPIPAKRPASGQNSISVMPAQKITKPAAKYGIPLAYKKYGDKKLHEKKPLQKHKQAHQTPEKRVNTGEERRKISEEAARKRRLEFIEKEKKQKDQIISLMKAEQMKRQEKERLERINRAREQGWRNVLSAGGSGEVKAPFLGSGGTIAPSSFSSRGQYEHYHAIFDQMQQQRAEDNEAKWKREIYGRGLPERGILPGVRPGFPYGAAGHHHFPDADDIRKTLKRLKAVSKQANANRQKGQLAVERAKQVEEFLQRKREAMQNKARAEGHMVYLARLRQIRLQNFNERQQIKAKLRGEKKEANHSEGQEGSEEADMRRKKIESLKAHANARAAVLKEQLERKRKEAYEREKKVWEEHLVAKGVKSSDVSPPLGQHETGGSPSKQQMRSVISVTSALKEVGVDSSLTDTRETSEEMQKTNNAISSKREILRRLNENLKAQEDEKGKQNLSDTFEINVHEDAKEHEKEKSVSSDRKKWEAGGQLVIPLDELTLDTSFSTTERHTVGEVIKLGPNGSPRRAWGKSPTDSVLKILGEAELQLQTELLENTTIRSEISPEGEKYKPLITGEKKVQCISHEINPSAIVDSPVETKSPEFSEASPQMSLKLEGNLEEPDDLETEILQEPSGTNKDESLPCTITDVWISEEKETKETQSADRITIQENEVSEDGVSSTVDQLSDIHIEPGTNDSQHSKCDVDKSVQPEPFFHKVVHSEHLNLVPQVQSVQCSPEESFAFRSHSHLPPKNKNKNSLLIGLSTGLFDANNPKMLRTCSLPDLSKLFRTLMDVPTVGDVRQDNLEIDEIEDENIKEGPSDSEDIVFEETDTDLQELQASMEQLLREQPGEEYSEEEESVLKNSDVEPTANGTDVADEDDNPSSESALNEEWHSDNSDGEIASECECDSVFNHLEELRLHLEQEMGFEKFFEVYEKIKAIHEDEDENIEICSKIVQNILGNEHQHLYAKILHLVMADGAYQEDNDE
The note with it: at 0.1 µM.

For experiment [13], the target named is T5, Serine/threonine-protein kinase Nek1 (Homo sapiens). The note with it: at 1 µM.
For experiment [14], the target named is T6, Serine/threonine-protein kinase Nek2 (Homo sapiens) (UniProt P51955).
T6 sequence (whole entry): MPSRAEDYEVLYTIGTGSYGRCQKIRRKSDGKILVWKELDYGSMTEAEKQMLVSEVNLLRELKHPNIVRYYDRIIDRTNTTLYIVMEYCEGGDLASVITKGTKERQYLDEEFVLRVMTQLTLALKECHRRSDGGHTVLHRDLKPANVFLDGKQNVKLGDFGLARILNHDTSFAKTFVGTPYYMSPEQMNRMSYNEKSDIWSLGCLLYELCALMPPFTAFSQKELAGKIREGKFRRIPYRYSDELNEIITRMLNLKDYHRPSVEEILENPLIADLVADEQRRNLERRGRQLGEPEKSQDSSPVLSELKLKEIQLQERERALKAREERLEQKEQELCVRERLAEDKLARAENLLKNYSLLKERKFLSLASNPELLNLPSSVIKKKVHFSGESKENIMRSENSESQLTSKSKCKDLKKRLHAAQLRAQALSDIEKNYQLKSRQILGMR
To be noted: at 0.1 µM.

Experiment [15] concerns the target T6, Serine/threonine-protein kinase Nek2 (Homo sapiens). To be noted: at 1 µM.
In experiment [16] the target is Serine/threonine-protein kinase Nek6 (Homo sapiens) (UniProt Q9HC98). The note with it: at 0.1 µM.
The target is the same in experiment [17]. The note with it: at 1 µM.
Experiment [18] concerns the target Serine/threonine-protein kinase Nek7 (Homo sapiens) (UniProt Q8TDX7). The note with it: at 0.1 µM.
The target is the same in experiment [19]. The note with it: at 1 µM.
For experiment [20], the target named is T7, Serine/threonine-protein kinase Nek9 (Homo sapiens) (UniProt Q8TD19).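 Further: reported value is the mean percent inhibition of NEK9.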
T7 sequence (whole entry): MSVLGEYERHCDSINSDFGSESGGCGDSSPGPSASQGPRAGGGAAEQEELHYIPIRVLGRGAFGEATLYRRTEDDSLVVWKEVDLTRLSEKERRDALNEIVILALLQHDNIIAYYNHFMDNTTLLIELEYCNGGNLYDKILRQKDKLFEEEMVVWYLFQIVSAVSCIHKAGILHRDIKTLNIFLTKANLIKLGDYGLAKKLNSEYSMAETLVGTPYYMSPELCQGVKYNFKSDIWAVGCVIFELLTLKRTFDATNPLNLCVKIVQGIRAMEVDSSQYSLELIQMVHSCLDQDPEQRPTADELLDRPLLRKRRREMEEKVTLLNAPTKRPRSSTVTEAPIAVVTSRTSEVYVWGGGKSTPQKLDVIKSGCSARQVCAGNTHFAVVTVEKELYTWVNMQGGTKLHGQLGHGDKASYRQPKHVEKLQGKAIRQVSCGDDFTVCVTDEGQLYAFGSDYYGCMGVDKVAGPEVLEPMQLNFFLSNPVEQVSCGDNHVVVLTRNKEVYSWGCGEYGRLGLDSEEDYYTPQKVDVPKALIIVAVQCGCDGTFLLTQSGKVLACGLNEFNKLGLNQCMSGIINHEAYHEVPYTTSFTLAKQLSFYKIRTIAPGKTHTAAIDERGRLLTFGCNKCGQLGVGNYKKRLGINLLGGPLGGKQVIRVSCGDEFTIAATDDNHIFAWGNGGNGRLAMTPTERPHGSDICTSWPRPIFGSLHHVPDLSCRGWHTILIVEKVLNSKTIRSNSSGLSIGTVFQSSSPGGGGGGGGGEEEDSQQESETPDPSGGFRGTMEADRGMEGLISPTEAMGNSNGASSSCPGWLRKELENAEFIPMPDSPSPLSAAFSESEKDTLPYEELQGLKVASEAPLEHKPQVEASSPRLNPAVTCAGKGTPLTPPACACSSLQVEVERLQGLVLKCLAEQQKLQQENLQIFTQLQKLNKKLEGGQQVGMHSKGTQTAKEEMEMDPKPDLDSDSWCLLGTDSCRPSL
The note with it: at 0.1 µM.

Chain of Serine/threonine-protein kinase Nek6 (Homo sapiens) (Q9HC98 whole entry): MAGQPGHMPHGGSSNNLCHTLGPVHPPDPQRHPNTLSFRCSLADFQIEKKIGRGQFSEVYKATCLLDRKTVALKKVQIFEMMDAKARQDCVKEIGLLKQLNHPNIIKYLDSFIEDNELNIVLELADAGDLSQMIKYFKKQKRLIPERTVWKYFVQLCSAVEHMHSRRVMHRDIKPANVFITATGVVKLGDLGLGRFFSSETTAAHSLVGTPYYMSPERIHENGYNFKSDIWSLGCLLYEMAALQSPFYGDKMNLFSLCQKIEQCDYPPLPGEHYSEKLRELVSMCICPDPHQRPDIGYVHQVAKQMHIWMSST
Chain of Serine/threonine-protein kinase Nek7 (Homo sapiens) (Q8TDX7 whole entry, looked up): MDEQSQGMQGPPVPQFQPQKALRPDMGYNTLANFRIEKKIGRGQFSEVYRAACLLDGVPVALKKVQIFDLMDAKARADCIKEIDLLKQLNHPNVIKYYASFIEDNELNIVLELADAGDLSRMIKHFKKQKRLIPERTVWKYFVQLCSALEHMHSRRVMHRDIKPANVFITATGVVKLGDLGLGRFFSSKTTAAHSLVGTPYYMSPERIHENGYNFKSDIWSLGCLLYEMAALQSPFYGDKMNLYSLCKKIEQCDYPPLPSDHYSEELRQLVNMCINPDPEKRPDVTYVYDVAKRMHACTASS
Chain of Casein kinase II subunit alpha (Homo sapiens) (P68400 whole entry, looked up): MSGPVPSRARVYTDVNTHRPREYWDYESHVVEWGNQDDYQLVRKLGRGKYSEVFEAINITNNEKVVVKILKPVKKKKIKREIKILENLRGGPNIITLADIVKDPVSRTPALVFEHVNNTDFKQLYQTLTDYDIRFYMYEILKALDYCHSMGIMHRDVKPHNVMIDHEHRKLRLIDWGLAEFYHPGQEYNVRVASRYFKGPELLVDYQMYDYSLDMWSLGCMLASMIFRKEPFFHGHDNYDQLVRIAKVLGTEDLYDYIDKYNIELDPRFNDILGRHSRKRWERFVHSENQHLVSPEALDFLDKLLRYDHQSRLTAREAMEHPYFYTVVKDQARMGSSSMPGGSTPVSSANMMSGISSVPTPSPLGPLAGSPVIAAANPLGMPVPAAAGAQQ
Chain of Sphingosine kinase 1 (Homo sapiens) (Q9NYA1 whole entry): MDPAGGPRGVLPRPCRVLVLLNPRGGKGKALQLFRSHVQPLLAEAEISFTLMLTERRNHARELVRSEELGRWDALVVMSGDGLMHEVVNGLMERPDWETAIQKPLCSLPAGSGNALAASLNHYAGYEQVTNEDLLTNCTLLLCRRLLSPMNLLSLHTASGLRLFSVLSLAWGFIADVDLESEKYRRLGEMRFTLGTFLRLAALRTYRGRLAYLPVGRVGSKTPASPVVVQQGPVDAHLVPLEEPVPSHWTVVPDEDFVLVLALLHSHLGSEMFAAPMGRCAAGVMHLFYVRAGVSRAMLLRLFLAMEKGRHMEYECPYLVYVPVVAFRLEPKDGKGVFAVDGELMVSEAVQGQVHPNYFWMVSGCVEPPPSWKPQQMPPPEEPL

For the compound `O=C(O[C@H]1CN[C@H](C#Cc2cc3ncnc(Nc4ccc(Cc5ccccc5)cc4)c3s2)C1)N1CCOCC1`, the inhibition (in general, the change of the read-out against control, counted positive when it falls) was -1.06% in [1]; -1.12% in experiment [2]; -1.6% in [3]; 6.95% in experiment [4]; 1.52% in experiment [5]; 6.44% in experiment [6]. For the same compound, the inhibition stood at 1.74% in [7]; 4% in [8]; 0.81% in experiment [9]; 3.09% in experiment [10]; 3.15% in experiment [11]; 1.41% in experiment [12]. The inhibition in experiment [13] came to 1.96%; in experiment [14], 2.89%; in experiment [15], 4.01%; in [16], 1.71%; in experiment [17], 1.61%; in [18] it was 2.18%. The values for the inhibition in [19] and in experiment [20] were 2.21% and 4.6%, respectively.
